These results are taken from PubChem BioAssay (NCATS).

For assay [1], the target named is Glutathione peroxidase 1 (Homo sapiens) (UniProt P07203). Briefly: Primary qHTS Assay for Inhibitors of Recombinant Selenoprotein Glutathione Peroxidase 1 (GPX1) (AID 1845191). Note: nearly all actives have a fitted effect of over 65% in size. Note: potency is the fitted concentration of half-maximal effect. In short, it runs like this: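 10 nM GPX1 + cpd, 30 min RT; start w/ 1 mM GSH, 0.5 mM cumene hydroperoxide, 0.5 mM NADPH, 100 nM GR, 0.01% BSA; buffer 50 mM Tris-HCl pH 7.5, 2 mM EDTA, 150 mM NaCl; Fl 340/450, 0 & 15 min.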
On the technique in general: Quantitative high-throughput screening tests each substance at several concentrations.

For assay [2], the target named is Phospholipid hydroperoxide glutathione peroxidase GPX4 (Homo sapiens) (UniProt P36969). In words: Primary qHTS Assay for Inhibitors of Recombinant Selenoprotein Glutathione Peroxidase 4 (GPX4) (AID 1845192). Note: nearly all actives have a fitted effect of over 65% in size. Note: potency is the fitted concentration of half-maximal effect. The procedure, abridged:
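NADPH consumption, followed by fluorescence at 340/450 nm between 0 and 15 min, reports GPX4 activity via coupled glutathione reductase (100 nM). Enzyme 200 nM was pre-exposed to compound 30 min; 0.5 mM cumene hydroperoxide and 1 mM GSH served as substrates.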

A short description of assay [3]: qHTS drug screen for cell cycle checkpoint inhibitors in PARPi-resistant BRCA-mutant ovarian cancer cell lines. (AID 1963452; calls by dose curve). To be noted: PEO1/OlaR viability, CellTiter-Glo luminescence, 96 h, stronger effect = lower value. In short, it runs like this:
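PEO1, PEO4 and PEO1/OlaR ovarian cancer cells, 600 per well, exposed 96 h at 37C to a dilution series. Viability read by CellTiter-Glo luminescence, normalized to DMSO and empty wells; activity summarized as Z-AUC.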

Where [4] appears, read: measured here: PEO1 parental Z-AUC.

Results filed as inconclusive are left out. The source made the active and inactive calls. Unless noted, calls come from the whole dose curve; as a rule, active = well fitted inhibition curve with a large enough effect; inconclusive = small, poorly fitted or top-dose-only effect; inactive = flat fitted curve, though single readings scatter.

Glutathione peroxidase 1 (Homo sapiens), sequence (P07203 whole entry, looked up): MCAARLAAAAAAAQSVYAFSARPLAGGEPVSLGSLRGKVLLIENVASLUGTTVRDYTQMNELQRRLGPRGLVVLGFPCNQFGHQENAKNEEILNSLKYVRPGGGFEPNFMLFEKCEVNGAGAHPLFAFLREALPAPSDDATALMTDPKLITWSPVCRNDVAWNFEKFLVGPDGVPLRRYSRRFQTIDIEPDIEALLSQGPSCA
Phospholipid hydroperoxide glutathione peroxidase GPX4 (Homo sapiens), sequence (P36969 whole entry, looked up): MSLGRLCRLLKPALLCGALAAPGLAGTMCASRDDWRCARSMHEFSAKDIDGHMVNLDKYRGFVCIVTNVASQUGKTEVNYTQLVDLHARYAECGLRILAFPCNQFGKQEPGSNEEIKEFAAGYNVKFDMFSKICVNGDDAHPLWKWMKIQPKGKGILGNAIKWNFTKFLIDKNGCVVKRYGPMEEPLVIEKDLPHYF

With `CC1(C)S[C@@H]2[C@H](NC(=O)[C@H](NC(=O)N3CCNC3=O)c3ccccc3)C(=O)N2C1C(=O)O` (some centres not stated), the Potency entry in assay [1] and in assay [2] was “inactive” throughout.
As to `CN(CC(O)CO)C(=O)c1c(I)c(NC(=O)C(CO)CO)c(I)c(C(=O)N(C)CC(O)CO)c1I` (configuration not stated), the Potency entry in assay [1] and in assay [2] was “inactive” throughout.
For `CN1C2CC[C@@H]1CC(OC(=O)[C@H](CO)c1ccccc1)C2` (some centres not stated), the Potency result in assay [1] and in assay [2] was “inactive” in each case.
On to `CO[C@H]1O[C@@H]2O[C@@]3(C)CC[C@H]4[C@H](C)CC[C@@H]([C@@H]1C)[C@@]24OO3`, for which the Potency entry in assay [1] and in assay [2] was “inactive” throughout.
For the compound `CC(=O)OCC1=C(C(=O)O)N2C(=O)[C@@H](NC(=O)[C@H](N)c3ccccc3)[C@H]2SC1`, the results for the Potency in assay [1] and in assay [2] were 10.1 µM (active) and 15.8 µM (active), respectively.
On to `CNC(=O)c1ccccc1Nc1nc(Nc2ccc3c(c2OC)CCC[C@H](N2CCN(CCO)CC2)C3)ncc1Cl`, for which the Potency entry in assay [1] and in assay [2] was “inactive” each time. The Z-AUC in assay [3] was -0.709 (inactive); in assay [3] (setting [4]), -0.531; in assay [3] (measured here: PEO4 Z-AUC), -0.58.
Consider `Cc1oc(-c2ccccc2)nc1CCOc1ccc(CC2C(=O)NOC2=O)cc1` (configuration not stated), for which the Potency entry in assay [1] was “inactive”. Moreover, the Potency in assay [2] was 14.1 µM (active).
On the same counts, the results for `CC1(C)C[C@H]1C(=O)N/C(=C\CCCCSC[C@@H](N)C(=O)O)C(=O)O` are “inactive” and “inactive”.
On the same counts, the results for `CC(C)C[C@H]1C(=O)O[C@H](Cc2ccc(N3CCOCC3)cc2)C(=O)N(C)[C@@H](CC(C)C)C(=O)O[C@H](C)C(=O)N(C)[C@@H](CC(C)C)C(=O)O[C@H](Cc2ccc(N3CCOCC3)cc2)C(=O)N(C)[C@@H](CC(C)C)C(=O)O[C@H](C)C(=O)N1C` are “inactive” and “inactive”.
For the compound `CCCN1C[C@@H](NS(=O)(=O)N(CC)CC)C[C@@H]2Cc3c(O)cccc3C[C@H]21`, the Potency result in assay [1] and in assay [2] was “inactive” throughout.
Take `CCc1ccc(N(CC(C)C)S(=O)(=O)c2ccc(OCC3CCOCC3)c(CO)c2)cc1`: the Potency result in assay [1] and in assay [2] was “inactive” each time. Also, the Z-AUC in assay [3] was -1.27 (inactive); in assay [3] (setting [4]), -0.28; in assay [3] (measured here: PEO4 Z-AUC), -0.861.
`CO[C@H]1C[C@@H]2CC[C@@H](C)[C@@](O)(O2)C(=O)C(=O)N2CCCC[C@H]2C(=O)O[C@H]([C@H](C)C[C@@H]2CC[C@@H](OCCO)[C@H](OC)C2)CC(=O)[C@H](C)/C=C(/C)[C@@H](O)[C@@H](OC)C(=O)[C@H](C)C[C@H](C)\C=C/C=C\C=C/1C`: the Potency result in assay [1] is “inactive”. Further, in assay [2], the Potency is 3.98 µM (active).
Turning to `O=C(OC1C(OC(=O)c2cccnc2)C(OC(=O)c2cccnc2)C(OC(=O)c2cccnc2)C(OC(=O)c2cccnc2)C1OC(=O)c1cccnc1)c1cccnc1` (configuration not stated), the Potency result in assay [1] and in assay [2] was “inactive” throughout.
For the compound `C/C(O)=C(\C#N)C(=O)Nc1ccc(C(F)(F)F)cc1`, the Potency result in assay [1] and in assay [2] was “inactive” throughout. Besides, the Z-AUC in assay [3] is -1.06 (inactive); in assay [3] (setting [4]), 0.703; in assay [3] (measured here: PEO4 Z-AUC) it was -0.074.
